Records with an inconclusive call do not appear. Activity calls are given as the source filed them. The call rests on the fitted dose curve; in most records, active means well fitted activation curve with a large enough effect; inconclusive means small, poorly fitted or top-dose-only effect; inactive means no such curve, though single readings can be large or run the other way.
Each compound was assayed against Pyruvate kinase PKM (Homo sapiens) (UniProt P14618) (assay: Confirmation Concentration-Response Assay for Activators of Human Muscle isoform 2 Pyruvate Kinase). Conditions: purified hPK-M2, Kinase-Glo ATP luminescence, 1 h; series mostly up to 57.5 µM; activation (negative = inhibition): at the top concentration.
Chain of Pyruvate kinase PKM (Homo sapiens) (P14618 whole entry, looked up, canonical isoform): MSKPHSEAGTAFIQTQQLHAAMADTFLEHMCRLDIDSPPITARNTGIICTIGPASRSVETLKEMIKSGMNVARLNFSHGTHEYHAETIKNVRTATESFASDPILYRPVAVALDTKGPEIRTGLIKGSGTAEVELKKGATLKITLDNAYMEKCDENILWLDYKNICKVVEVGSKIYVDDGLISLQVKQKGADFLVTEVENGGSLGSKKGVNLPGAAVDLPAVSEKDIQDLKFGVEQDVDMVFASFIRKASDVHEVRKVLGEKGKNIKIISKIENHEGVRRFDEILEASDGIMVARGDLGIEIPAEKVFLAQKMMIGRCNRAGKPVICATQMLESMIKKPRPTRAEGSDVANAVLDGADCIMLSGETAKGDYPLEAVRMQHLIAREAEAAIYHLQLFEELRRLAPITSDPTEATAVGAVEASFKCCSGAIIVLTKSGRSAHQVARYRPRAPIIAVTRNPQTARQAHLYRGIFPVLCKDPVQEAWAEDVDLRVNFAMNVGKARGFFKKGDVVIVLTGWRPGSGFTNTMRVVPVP
Source text: NIH Chemical Genomics Center [NCGC] Matthew G. Vander Heiden, M.D., Ph.D. [Harvard Medical School, 77 Avenue Louis Pasteur, Boston, MA 02115] MLPCN Grant: 1 R03 MH085679-01 NCGC Assay Overview: Human pyruvate kinase muscle 2 (hPK-M2) enzyme was supplied as a highly purified (>95% pure) preparation from Harvard Medical School and assayed for its ability to generate ATP from ADP using phosphoenolpyruvate (PEP) as a substrate. ATP generation was detected in a coupled reaction by luciferase-mediated luminescence, an ATP-dependent process. Pyruvate kinase substrates, PEP and ADP, were present in the assay at Km and approximately 10-fold below Km respectively. The enzyme was assayed at an intermediate level of activity to screen for both inhibitors and activators.
NCGC Assay Protocol Summary: Three uL of substrate mix (at r.t.) in assay buffer (50 mM Imidazole pH7.2, 50 mM KCl, 7 mM MgCl2, 0.01% Tween 20, 0.05% BSA) was dispensed into white solid bottom 1,536 well microtiter plates so that the final concentrations of substrates in the assay were 0.1 mM ADP and 0.5 mM PEP. 23 nL of compound were delivered by a pin tool and 1 uL of enzyme mix (final concentration of 0.1 nM) in assay buffer (4 degree Celsius) was added. Plates were incubated at room temperature for 1 hour. Two uL of detection mix (Kinase-Glo, Promega; at 4 degree Celsius protected from light) was added and luminescence read by a ViewLux (Perkin Elmer) at 1 second exposure/plate. Data were normalized to the uninhibited (column 3) and AC100 inhibition (no enzyme in column 2). To monitor activation, the first column contained a titration of the activator, NCGC00031955-03 (16-point 1:2 dilutions in duplicate starting at 57 uM) and the first 16 rows of column 4 contained 57 uM of NCGC00031955-03.
`O=S(=O)(NCC1CN(S(=O)(=O)c2c(F)cccc2F)C1)c1ccc2c(c1)OCCO2` was tested, and the Potency was 2530 nM (active). For `O=S(=O)(c1ccc2c(c1)OCCO2)N1CCN(S(=O)(=O)c2ccc3c(c2)OCCO3)CC1`, the Potency was 179 nM (active). `O=S(=O)(NC1CCN(S(=O)(=O)c2ccc3c(c2)OCCO3)C1)c1c(F)cccc1F` (stereo not given) was tested, and the Potency was 17900 nM (active). `COc1ccc2nc3sc(C(=O)NCc4cccs4)c(N)c3cc2c1` was tested, and the “activation (negative = inhibition)” value was -22.2% (inactive). For `COc1ccc(S(=O)(=O)N2CCN(S(=O)(=O)c3ccc(OC)cc3)CC2)cc1`, the Potency was 142 nM (active). With `Cc1cc2c(s1)c1cnn(Cc3ccccc3F)c(=O)c1n2C(C)C` the “activation (negative = inhibition)” value was 11.2% (inactive). With `CC(O)c1cc2c(s1)c1cnn(Cc3ccccc3F)c(=O)c1n2C` (stereo not given) the Potency was 113 nM (active). In the case of `Cc1ccc(Cn2ncc3c4sc(C)cc4n(C)c3c2=O)cc1`, the Potency was 225 nM (active). In the case of `Cc1cc2c(s1)c1cnn(Cc3cccc(F)c3F)c(=O)c1n2C`, the Potency was 113 nM (active). For `O=C1CN(S(=O)(=O)c2ccc3c(c2)OCCO3)CCN1S(=O)(=O)c1c(F)cccc1F`, the Potency was 2250 nM (active). In the case of `Cc1cc2c(s1)c1cnn(Cc3ccccc3Cl)c(=O)c1n2C`, the Potency was 113 nM (active). For `Cc1cc2c(s1)c1cnn(Cc3c(F)cccc3F)c(=O)c1n2C`, the Potency was 25.3 nM (active). For `Oc1ccc(-c2nnc(-c3ccc(O)cc3)nn2)cc1`, the “activation (negative = inhibition)” value was -76.3% (inactive). In the case of `COC(=O)c1cc2c(s1)c1cnn(Cc3ccccc3F)c(=O)c1n2C`, the Potency was 39.1 nM (active). `O=S(=O)(NCCNS(=O)(=O)c1c(F)cccc1F)c1ccc2c(c1)OCCO2` was tested, and the Potency was 20100 nM (active). In the case of `CC1(C)CCc2cc(S(=O)(=O)N3CCN(S(=O)(=O)c4c(F)cccc4F)CC3)ccc2O1`, the Potency was 71.3 nM (active). For `Cc1cc2c(s1)c1cnn(Cc3ccc(F)c(F)c3F)c(=O)c1n2C`, the Potency was 713 nM (active). `CC(C)N1C(=S)SC(C)(C)C1NO` (stereo not given) was tested, and the “activation (negative = inhibition)” value was -4.61% (inactive). For `Cn1c2cc(C=O)sc2c2cnn(Cc3ccccc3F)c(=O)c21`, the Potency was 7.1 nM (active). `C[C@@H]1CN(S(=O)(=O)c2ccc3c(c2)OCCO3)CCN1S(=O)(=O)c1c(F)cccc1F` was tested, and the Potency was 2530 nM (active). For `Cc1cc2c(s1)c1cnn(Cc3ccc(S(C)(=O)=O)cc3)c(=O)c1n2C`, the Potency was 4500 nM (active). In the case of `Cn1ccc2cc(S(=O)(=O)N3CCN(S(=O)(=O)c4c(F)cccc4F)CC3)ccc21`, the Potency was 318 nM (active). `Cc1ccc(S(=O)(=O)N2CCCN(S(=O)(=O)c3ccc4c(c3)OCCO4)CC2)cc1` was tested, and the Potency was 398 nM (active). For `O=S(=O)(NCC1CN(S(=O)(=O)c2ccc3c(c2)OCCO3)C1)c1c(F)cccc1F`, the Potency was 4010 nM (active). `O=S(=O)(NC1CCN(S(=O)(=O)c2c(F)cccc2F)C1)c1ccc2c(c1)OCCO2` (stereo not given) was tested, and the Potency was 11300 nM (active). `O=S(=O)(c1ccc2c(c1)OCCO2)N1CCN(S(=O)(=O)c2c(F)cccc2F)CC1` was tested, and the Potency was 35.7 nM (active). `Cc1cc2c(s1)c1cnn(Cc3cc(C(F)(F)F)cc(Cl)c3F)c(=O)c1n2C` was tested, and the Potency was 20.1 nM (active). For `Cc1sc2ncnc(OCC(=O)N3CCN(S(=O)(=O)c4ccc(Cl)cc4)CC3)c2c1C`, the “activation (negative = inhibition)” value was 4.53% (inactive). With `COc1ccc(Cn2ncc3c4sc(C)cc4n(C)c3c2=O)cc1F` the Potency was 127 nM (active). `O=S(=O)(NCCCCNS(=O)(=O)c1c(F)cccc1F)c1ccc2c(c1)OCCO2` was tested, and the Potency was 5050 nM (active). For `O=C1NC(=S)S/C1=C1\Sc2ccccc2N1CCCS(=O)(=O)O`, the “activation (negative = inhibition)” value was -46.2% (inactive). `Cn1c2ccsc2c2ncn(Cc3ccccc3F)c(=O)c21` was tested, and the Potency was 17900 nM (active). In the case of `Cc1cc2c(s1)c1cnn(Cc3ccc(F)cc3F)c(=O)c1n2C`, the Potency was 25.3 nM (active). For `Cn1c2cc(CO)sc2c2cnn(Cc3ccccc3F)c(=O)c21`, the Potency was 28.4 nM (active). With `Cc1cccc(NC(=O)c2cnc3ccccn3c2=O)c1` the “activation (negative = inhibition)” value was -46.5% (inactive). `O=S(=O)(c1ccccc1)N1CCN(S(=O)(=O)c2ccc3c(c2)OCCO3)CC1` was tested, and the Potency was 160 nM (active). For `Cc1cc2c(s1)c1cnn(Cc3cccc(Cl)c3)c(=O)c1n2C`, the Potency was 101 nM (active). In the case of `Cc1cc2c(s1)c1cnn(Cc3ccc(C)c(F)c3F)c(=O)c1n2C`, the Potency was 56.6 nM (active). `O=S(=O)(c1ccc(F)cc1)N1CCN(S(=O)(=O)c2ccc3c(c2)OCCO3)CC1` was tested, and the Potency was 56.6 nM (active). `O=C1C(=C2SCCCS2)CC/C1=C\c1ccc(F)cc1` was tested, and the “activation (negative = inhibition)” value was -86.9% (inactive).
